# Bioassay records as filed in PubChem.
# Most compounds without a hit are left out; they make up all but 2.5% or so of the library.
# CRFBP-R2 block: blocks CRF-induced signaling of the CRF-BP/CRF-R2 complex; AID 588475; HEK293 CRF-R2/CRF-BP, CRF-induced calcium fluorescence; 350,000 tested, 0.59% active; inhibition, % at 11.8 µM;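 active means inhibition of the ligand-induced calcium signal above about 50% at the single tested concentration, limit read from the data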
# H9c2 TAG inh: triacylglycerol accumulation inhibition. 230,000 tested, 0.66% active. H9c2 cells, Nile Red lipid (TAG) fluorescence; cells loaded with 200 µM oleic acid. inhibition, % at 12.5 µM;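 active means pattern-corrected inhibition of lipid staining of at least 50% with the nuclear-stain viability signal not falling by more than 50%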;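 further: 0% = DMSO wells and 100% = triacsin C control wells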
# H9c2 protect: myocardial damage modulation in H9c2 cells; H9c2 cardiomyocytes, H2O2 injury protection, ATPLite, 2 h; protection from H2O2 cell death, % at 20 µM; 360,000 tested, 0.63% active;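 active means compounds giving at least 50% protection of heart cells from peroxide-induced death in the single-dose screen, raw or plate-pattern-corrected value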;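 further: 0% = DMSO wells with peroxide and 100% = DMSO wells without peroxide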
# hiPSC survival: increases survival of single human iPS cells. hiPSC single-cell survival, ATPlite luminescence; 100% = ROCK inhibitor wells, 0% = DMSO. AID 602274. survival enhancement, % at 20 µM. 360,000 tested, 0.044% active; in the data active means survival enhancement above about 18%;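 further: cells exposed to compounds for 16 hours before the ATP read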
# CRFBP-R2 agonist: agonists of human CRF-binding protein/CRF-R2 receptor complex; 350,000 tested, 0.46% active; HEK293 CRF-R2/CRF-BP, calcium dye fluorescence (FLIPR); percent of saturating CRF peptide response; activation, % at 13.2 µM;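 active means activation of at least 50%, plus an integration ratio under a set limit after plate pattern correction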;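 further: plate controls were neutral control wells without compound for no effect and CRF at EC100 for full effect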
# SKN-1 inh: blocks SKN-1 activity in C. elegans; C. elegans VP596 Pgst-4::GFP/RFP ratio, acrylamide-induced, 24 h; inhibition, % at 21.8 µM; 360,000 tested, 0.49% active; AID 624304;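 active means interference check ratio from 0.5 to 1.5 plus GFP to RFP signal ratio inhibition reaching or exceeding a fixed threshold, cut at about 30% in these data, passing the limit was not always enough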
# * hit, by the source's call; nt = no result given.
SMILES,CRFBP-R2 block,H9c2 TAG inh,H9c2 protect,hiPSC survival,CRFBP-R2 agonist,SKN-1 inh
Cc1cc(CN(Nc2ccccc2)c2ccccc2)cc(C)n1,2.4,2.1,-0.1,-1.0,4.6,8.5
Cc1sc2nc(CSCC(=O)Nc3cc(F)ccc3F)[nH]c(=O)c2c1C,7.3,10.7,-5.0,-2.2,0.3,-2.2
Cc1nc(-c2ccc(NC(=O)c3ccco3)cc2)cs1,1.7,nt,-17.7,-0.6,0.1,9.4
CCc1ccc(NC(=O)C(C)OC(=O)/C=C/c2ccc(O)c(OC)c2)cc1 (stereo unspecified),-66.3,20.2,-3.9,-1.7,91.5*,-3.2
O=S(=O)(c1ccccc1)n1ccc2ccccc21,15.0,10.1,-11.4,-2.6,-0.2,4.1
Cc1ccc(C(=O)OCc2cc(=O)n3c(C)csc3n2)s1,2.6,16.6,11.3,-0.3,2.4,-10.4
COc1ccc(CN2C(=O)CCC2(C)c2nc3ccccc3[nH]2)cc1 (stereo unspecified),nt,nt,6.7,0.6,nt,4.3
C=CCC[C@H](Cc1ccc(F)cc1)C(=O)OC[C@@H](Cc1c[nH]c2ccccc12)NC(=O)[C@@H](CC=C)CC(=O)NCCO,0.6,-13.3,67.8*,-1.8,0.6,7.2
CC1CCN(S(=O)(=O)c2ccc3ncn(CC(=O)N4CCN(C)CC4)c(=O)c3c2)CC1,-3.6,10.8,7.0,1.2,-0.7,-0.6
CCOC(=O)c1ccc(CNC(=O)Cn2nnc(-c3ccccc3)n2)o1,-100.2,-13.6,0.1,0.5,142.5*,-25.5
CC(=O)Nc1ccc(C(=O)N2CCOCC2c2cc(C(=O)NCc3ccccc3)no2)cc1 (stereo unspecified),nt,8.5,6.7,-1.0,nt,-4.6
O=C(c1ccc(F)cc1)N1CCN(c2ccccn2)CC1,0.5,-1.1,5.2,0.4,1.4,10.7
CCCn1nc([N+](=O)[O-])c(C(C#N)c2nc3ccccc3s2)c(Cl)c1=O (stereo unspecified),68.5*,nt,-17.9,-0.2,45.6,17.8
COCc1ccccc1C1=CC(=O)C[C@H](c2ccc(OC)cc2)C1,9.5,-17.1,-8.5,-1.0,-1.2,21.4
O=C(c1ccc(N2CCNCC2)cc1)c1cccnc1,61.8*,-9.8,6.4,1.5,-2.8,7.0
Cc1cccc(N2CC(O)(c3cccs3)[N+]3=C2CCCC3)c1 (stereo unspecified),94.5*,-7.7,-5.7,-0.7,1.6,-5.4
O=C(c1ccc(NS(=O)(=O)c2cccc([N+](=O)[O-])c2)cc1)N1CCCCCC1,114.7*,-1.9,-8.5,-0.3,6.3,5.8
CC1=CC(C)(C)Nc2ccc(OC(=O)CN3C(=O)c4ccccc4C3=O)cc21,-1.6,51.9*,-18.9,-2.1,0.0,7.3
COc1cccc(Nc2nc3ccccc3n3nnnc23)c1,-35.5,3.9,68.1*,5.5,-0.5,1.6
Oc1ccc(N=Nc2cccc(C(F)(F)F)c2)cc1C=Nc1ccc(N2CCOCC2)cc1,27.9,nt,75.7*,-1.6,-2.3,6.6
Cc1onc(-c2ccccc2)c1C(=O)N/N=C/c1cc2c(cc1Cl)OCO2,-32.5,nt,-8.2,-0.4,-3.3,12.3
O=C(/C=C/Nc1ccc(Oc2ccccc2)cc1)c1ccco1,22.7,1.5,-19.5,-1.3,0.3,81.9*
Nc1ccc2ccc(O)cc2c1,18.1,28.7,-15.2,-3.3,-2.3,19.6
CCN1C(=O)[C@H]2[C@@H](c3ccc(-c4ccc(OC)cc4)cc3)N3CCC[C@@]3(C(=O)OC)[C@H]2C1=O,-5.4,5.6,-1.4,-3.2,-0.6,2.1
Clc1ccc(CSc2nnc(-c3cccnc3)n2Cc2ccco2)c(Cl)c1,-5.4,-10.1,2.5,-0.4,0.1,12.1
SMILES,CRFBP-R2 block,H9c2 TAG inh,H9c2 protect,hiPSC survival,CRFBP-R2 agonist,SKN-1 inh
N#CC(CC(=O)OCc1ccccc1)NC(=O)OCc1ccccc1 (stereo unspecified),6.8,-20.2,2.7,-1.8,-3.1,0.7
O=C(COC(=O)CC1c2ccccc2CCN1S(=O)(=O)c1ccc(F)cc1)Nc1ccccc1 (stereo unspecified),57.5*,nt,2.9,1.0,7.3,-0.2
COC(=O)C1=NN(c2ccccc2)C2(S1)SC(C(C)=O)=C(C)N2c1ccccc1 (stereo unspecified),65.2*,-6.7,2.7,0.3,-1.1,27.2
CC(=O)C(=Cc1ccc(C(=O)O)cc1)C(C)=O,9.0,-3.6,-0.3,-1.3,-1.2,-7.4
c1ccc(Nc2ccc(-n3ccnc3)nn2)cc1,11.1,12.3,-8.7,-0.5,-3.6,12.5
CN1CCc2c(sc(NC(=O)c3ccc(S(=O)(=O)N4CCCC4)cc3)c2C(N)=O)C1,-36.3,-4.7,10.4,-0.4,28.2,-15.7
O=C(O)c1ccc(-c2nc(-c3ccc(Cl)cc3Cl)cs2)cc1,67.3*,nt,-3.9,1.1,-1.9,9.8
CCCC(C(=O)Nc1ccc(S(=O)(=O)N2CCOCC2)cc1)c1ccccc1 (stereo unspecified),-15.5,-5.9,-7.1,0.0,-1.2,36.9*
O=C1/C(=C/c2cccs2)SC(=S)N1CC(=O)N1CCCCC1CCO (stereo unspecified),3.9,nt,-6.0,-0.5,-0.6,43.7*
CN(CCCS(=O)(=O)[O-])c1ccc(/C=C/c2ccc3ccccc3[n+]2C)cc1,-1.4,nt,-11.2,0.6,-0.7,37.0*
Clc1ccc(Nc2ccc(-n3ccnc3)nn2)cc1Cl,-7.1,14.2,-6.0,-1.8,-0.5,37.0*
CCCCCCN1C[C@@H](n2cc(C3CC3)nn2)[C@H](O)C[C@@H]1c1ccccc1,10.3,-11.4,-8.5,-0.4,1.1,-4.0
COc1ccc(-c2cc(C(=O)NN)[nH]n2)cc1,15.3,nt,4.7,-0.4,-5.0,-0.4
COC(=O)c1ccc2nc(-c3ccc(OC)c(OC)c3)c(Cc3ccc(OC)cc3C)n2c1,nt,nt,5.2,1.5,nt,10.0
Clc1ccc2nc(-c3ccccc3)c(Cc3ccsc3)n2c1,nt,nt,7.2,-0.7,nt,25.9
C[C@@H]1CCCCO[C@@H](CN(C)S(=O)(=O)c2ccc(Cl)cc2)[C@@H](C)CN([C@H](C)CO)C(=O)c2cc(N(C)C)ccc2O1,-1.4,9.7,6.7,2.9,0.2,1.6
COC(=O)c1cc2occc2n1CC(=O)Nc1ccc(OC)c(OC)c1OC,20.7,nt,1.4,-1.4,1.4,13.6
COc1ccc(O)c(C(=O)c2cnc3c(c2)CN(C)C(=O)N3)c1,-3.4,21.6,7.9,-1.0,-0.8,32.7
Clc1cccc(-c2nc3ccc(Br)cn3c2Cc2ccccc2)c1,nt,nt,-3.4,-0.1,nt,35.6*
CCOC(=O)/C=c1/s/c(=C/c2ccc3cc(OC)ccc3c2)c(=O)n1CC(=O)NCc1ccc2c(c1)OCO2,-10.9,10.8,4.9,-2.3,64.2*,-16.2
CCOC(=O)c1c(NC(=O)c2c(Br)cnn2C)c(C#N)nn1-c1ccccc1,67.3*,nt,11.6,-2.6,0.2,11.0
Cc1ccc(CNCc2cc3c(C(C)(C)C)nn(-c4ccccc4)c3[nH]c2=O)cc1,-34.5,nt,58.0*,-1.5,-0.2,10.8
Cc1ccc(NC(=O)CNC(C)c2ccccc2)cc1 (stereo unspecified),17.9,nt,-3.6,0.0,-2.3,19.4
